Measurements published in ChEMBL document CHEMBL3988442, “University of Dundee, Small-Polar-MMV Screening Library” (2021).
Among all 48,000 compounds or so, about 13,000 (27%) showed an effect of 50% or more. The list shows a part of the results.

tested on: Wolbachia pipientis; test: Anti-Wolbachia Cell-Based Screen; type: functional; set-up: scale not given: in the data most compounds retested in dose-response had high values; settings: 5 µM

Row | SMILES | Percent Effect [%]
1 | CNC(=O)c1cc2c(nc1N(C)C)CCN(S(=O)(=O)C1CC1)CC2.O=C(O)C(F)(F)F | -2.828
2 | CO[C@H]1C(=O)N(C)C2(CCNCC2)[C@@H]1C(=O)Nc1ccccc1 | 91.16
3 | CN(C)CC(=O)N1CCOCC2(C1)CN(c1ccccc1)C(=O)CO2 (stereo not given) | -12.92
4 | O=C(O)C(F)(F)F.O=C(O)C(F)(F)F.c1csc(CN2CCCn3cnc(CN4CCCC4)c3C2)c1 | -7.451
5 | Cn1nc2c(cc1=O)CN(Cc1nnc(-c3ccc(F)cc3)o1)CC2 | -3.918
6 | CCc1noc(CC)c1CNC(=O)Nc1cccc([S+](C)[O-])c1 (stereo not given) | -9.563
7 | CN(CCn1ccc2ccccc21)C(=O)Cc1n[nH]c(=O)[nH]1 | 0.08952
8 | Cc1ccc(N2CCCC(NCC(=O)NCC3CC3)C2)nn1 (stereo not given) | 1.938
9 | Cc1oc(C)c(C(=O)NCc2ccccn2)c1C | -10.25
10 | Fc1ccc(NC2CCCN(Cc3ccncc3)C2)cc1 (stereo not given) | 7.502
11 | Cc1cc(C(=O)NCc2cc(C)oc2C)no1 | 107.3
12 | Cc1ccc(F)cc1C(=O)NCc1ccc(C(=O)O)o1 | 7.122
13 | CCN(CC)C(=O)c1nc2c(s1)CCN(C(=O)Nc1ccccc1)CC2 | 97.77
14 | CN(C)c1cccc(C(=O)N2CCc3ccc(=O)[nH]c3CC2)c1 | -3.419
15 | COc1ccccc1CN1CCCC(n2cccn2)C1 (stereo not given) | -0.1221
16 | Cc1ncsc1C(=O)NCC1CCC2(CCNCC2)CO1.Cl (stereo not given) | -19.17
17 | CCCN(CC1COc2ccccc2O1)C(=O)CCn1cncn1 (stereo not given) | -2.229
18 | Cc1noc(C)c1CNC(C)c1ccc(S(=O)(=O)N(C)C)cc1 (stereo not given) | -12.9
19 | CCN1Cc2c(C(=O)NCC3CC3)ncn2-c2ccccc2S1(=O)=O | 19.38
20 | COc1ccc(C2CC(=O)NCc3nc(N(C)C)sc32)c(O)c1 (stereo not given) | -25.68
21 | CCN(C(C)=O)c1nc(CN2CCCC2Cn2cncn2)cs1 (stereo not given) | 93.1
22 | Cc1cc(C(=O)Nc2ccc(OCC3CCOCC3)cc2)[nH]n1 | 0.7277
23 | CCCN1CCN(C(=O)c2ccc3ccccc3n2)[C@H]2CS(=O)(=O)C[C@H]21 | 2.901
24 | CC(NC(=O)CCCOc1ccccc1)c1nnc2n1CCCCC2 (stereo not given) | -1.101
25 | CNc1ncc(CN2CCC(c3nnsc3S(C)(=O)=O)CC2)cn1 | 122

Row | SMILES | Percent Effect [%]
26 | CCC[C@H]1CN(S(=O)(=O)c2ccccc2)C[C@@H]1N | -22.4
27 | CC(=O)NC[C@@]1(COc2cnccn2)C[C@@H](O)[C@@H](O)C1.Cl | -2.09
28 | Cc1cccc(C2(CNC(=O)CCNS(C)(=O)=O)CCCC2)c1 | 4.767
29 | CNS(=O)(=O)c1cc(C(=O)NC2COc3ccccc3C2)ccc1OC (stereo not given) | -1.094
30 | Cc1nsc(NC(=O)N2CCc3sccc3C2)n1 | 105.8
31 | CNC(=O)N1CC[C@@H]2CN(Cc3cccc(OC)c3)S(=O)(=O)[C@@H]2CC1 | 89.38
32 | Cc1cnccc1CN1CC[C@@](C)(O)[C@H](Oc2ccccc2)C1 | -3.171
33 | COc1ccc(SC(C)C(=O)N2CCC(NC(=O)C3CC3)CC2)cc1 (stereo not given) | -11.29
34 | COCCCNS(=O)(=O)c1ccc(N2CCCCS2(=O)=O)cc1 | 124.1
35 | CC(C)Sc1nnnn1C1CCCC1 | -35.1
36 | COc1ccccc1CCNC(=O)NC(C)COCC(F)(F)F (stereo not given) | -18.36
37 | O=C(NCCC(O)c1cccs1)c1ccco1 (stereo not given) | -4.816
38 | CC(C)=CCN(C)C1CCCN(Cc2noc(C)n2)C1 (stereo not given) | 0.8027
39 | CN1CC(C(=O)NCCOc2ccc3c(c2)OCO3)CC1=O (stereo not given) | 106.4
40 | COCC(=O)N1CCC2(CC1)COC(COCc1ccccn1)C2.O=C(O)C(F)(F)F (stereo not given) | -3.538
41 | NC(=O)C1CCN(C(=O)c2ccn(-c3ccc(F)cc3)n2)C1 (stereo not given) | -7.383
42 | COc1ccc(NC(=O)c2nc3ccccc3n(C)c2=O)cc1OC | 120.1
43 | CN(CC1Cc2ccccc2CN1C)C(=O)CSc1ccccn1 (stereo not given) | 0.2013
44 | O=C(CN1CCCCC1Cn1cncn1)NCc1ccccn1 (stereo not given) | -8.236
45 | COCCN(CCC#N)S(=O)(=O)c1cc(F)cc(F)c1 | -7.872
46 | O=C(c1ccncc1Cl)N1CCN(Cc2ccco2)C(CCO)C1 (stereo not given) | -0.1352
47 | Cc1noc(C)c1CNC(=O)Nc1ccc(N2CCSCC2)cc1 | 101.4
48 | CC(C(=O)NCc1cccc(N2CC=CC2)c1)n1cccn1 (stereo not given) | -4.465
49 | CS(=O)(=O)c1ccc(NC(=O)NCc2ccc(F)cc2)cn1 | 9.509
50 | COc1ccc(Cl)cc1-n1cnc(CCNC(C)=O)c1 | -30.19

Row | SMILES | Percent Effect [%]
51 | CS(=O)(=O)NC1CCN(C(=O)c2ccc(F)cc2)CC1 | 22.77
52 | CN(CCc1ccccn1)C(=O)C(c1cccnc1)N1CCOCC1 (stereo not given) | 2.073
53 | CC(NCc1cccc(NC(=O)C2CCCCC2)c1)c1cnn(C)c1 (stereo not given) | 104.4
54 | Cc1cccc(-c2nnn3c2COC(CNS(=O)(=O)C2CC2)C3)c1 (stereo not given) | -1.824
55 | CCCn1ccc2cc(NC(=O)NCCn3cnnc3CC)ccc21 | -13.76
56 | CN1CCN(Cc2cn3c(n2)CN(Cc2ccc(F)cc2)CC3)CC1.O=C(O)C(F)(F)F.O=C(O)C(F)(F)F.O=C(O)C(F)(F)F | 107.8
57 | Cn1cnnc1CNC(=O)CCCOc1ccccc1Cl | 2.629
58 | Fc1cccc(CNc2cncc(-n3cccn3)n2)c1 | 9.755
59 | Cc1ocnc1C(=O)N1CC[C@@H](O)[C@@H](O)[C@H](N2CCC(F)(F)CC2)C1 | 120
60 | CN1CCC(c2cccc(NCc3ccncc3)n2)CC1 | 80.62
61 | Fc1ccc(OC2CCN(CCn3cncn3)CC2)cc1 | 1.97
62 | O=C(NCc1ccco1)[C@@H]1CC[C@@H]2[C@@H](CCN2CC2CC2)O1.O=C(O)C(F)(F)F | -3.769
63 | CC1N(CC2CC2)C(=O)COC12CCN(C(=O)c1ccncc1)CC2 (stereo not given) | -6.799
64 | Cc1nc(S(=O)(=O)NCCC(=O)NCc2ccsc2)cn1C | -10.44
65 | COCCOc1ncccc1CNC(=O)N1CCOCC1 | -0.8625
66 | COc1c(CNCc2ccc(N(C)C)nc2)c(C(C)C)nn1C | -3.12
67 | Cn1cc(C(C)(O)CNC(=O)c2ccc(Br)s2)cn1 (stereo not given) | 0.7525
68 | CS(=O)(=O)N1CC2(CCN(c3nccs3)CC2)c2ccccc21 | 6.686
69 | CNS(=O)(=O)c1cccc(C(C)NCc2cccc(C)c2C)c1 (stereo not given) | 8.764
70 | Cn1cc(NC(=O)c2cc[nH]n2)cc(Cl)c1=O | -6.664
71 | O=C(Nc1nccs1)C1CCN(Cc2cccc3c2OCCO3)CC1 | 83.61
72 | Cc1ccc(CN(Cc2ccncc2)C2CC(C)(C)NC(C)(C)C2)o1.O=C(O)CC(O)(CC(=O)O)C(=O)O | 117.7
73 | CC1CCCN(Cc2ccc(CNC(=O)NCc3ccncc3)cc2)C1 (stereo not given) | -7.368
74 | Cc1nn(C)cc1C(=O)N1C[C@H]2CC[C@@H]1CN(S(=O)(=O)N(C)C)C2 | 7.621
75 | CCC(C)NC(=O)c1cc(S(=O)(=O)N2CCCC2)c(C)s1 (stereo not given) | 99.85

Row | SMILES | Percent Effect [%]
76 | c1cncc(-c2noc(CNc3ncnc4c3CCNCC4)n2)c1 | 1.079
77 | Fc1ccc2[nH]c([C@H]3CCN(C4CCOCC4)C3)nc2c1 | -0.03029
78 | Cc1cc(C)c(CNC(=O)NCc2nnc3n2CCCCC3)c(=O)[nH]1 | -9.467
79 | Cc1cccc(S(=O)(=O)N2C[C@@H]3OCCN(C(C)C)[C@@H]3C2)c1 | -15.31
80 | CC(C)c1nnc2n1CCN(C(=O)c1cc3cc(F)ccc3[nH]1)C2 | 98.88
81 | CCc1oc(C(=O)OC)cc1Cn1cccc(C(F)(F)F)c1=O | 2.78
82 | COc1ccc(CNCC2CCN(CCO)CC2)cc1F | -13.55
83 | COc1cccc(C2CC(=O)Nc3c2c(=O)n(C)c2ncnn32)c1 (stereo not given) | 109.5
84 | Cc1ccoc1-c1nnc(CNCCn2cccn2)o1 | -4.902
85 | O=C(C1CC1)N1CCN2C[C@@H](CO)[C@H](c3ccccc3)[C@H]2C1 | 89.49
86 | CCc1cccc(N2CCC(NC(=O)c3ccc(=O)[nH]n3)CC2)c1 | 3.328
87 | CCN1C(=O)CC[C@@H]2N(C(=O)CCn3nccc3C)CCCC[C@@]21C | 96.02
88 | Cc1ccccc1CN(C)C(=O)Cn1nc(-c2ccc(F)cc2)oc1=O | -30.13
89 | COCCCS(=O)(=O)N1CCN(Cc2cccn2C)CC1 | -42.29
90 | Cc1cc(=O)n(CCNS(=O)(=O)c2cccc(C(F)(F)F)c2)cn1 | 121.6
91 | COc1ccc(N2CCC(N(C)C(=O)C(C)SC)CC2)cc1 (stereo not given) | 1.657
92 | CNC(=O)C(C)(C)N1CCC[C@H]1C(=O)NCC(C)C.Cl | 3.09
93 | CC1=Nc2c(c(=O)[nH]n2C(C)C)C(c2ccccc2)S1 (stereo not given) | 3.045
94 | CS(=O)(=O)N1CCc2c(nnn2CC2CC2)C1COCC1CC1 (stereo not given) | 9.145
95 | Cc1csc(CN2CCC(C(=O)O)(n3ccc(-c4ccco4)n3)CC2)n1 | 105
96 | COc1ccc(Cl)cc1-c1cc(NC(=O)C2CNC(=O)N2)[nH]n1 (stereo not given) | 7.586
97 | CC(C)N1CCc2c(c(COc3cncnc3)nn2CC2CC2)C1.O=C(O)C(F)(F)F | -1.489
98 | Cc1ccc(-c2nc(CN3CCCC3Cn3cc(C)cn3)no2)cc1 (stereo not given) | 3.147
99 | CN(C)C(=O)CO[C@@H]1CC[C@H]2[C@H]1OCCN2c1ncc(F)cn1.O=C(O)C(F)(F)F | 112.4
100 | Cc1cccc(C)c1-n1nnnc1C1(NCc2ccco2)CCCC1 | 75.79
